Results taken from PubChem BioAssay (Tox21).
Inconclusive results are not listed. Activity calls are given as the source filed them. Unless noted, calls come from the whole dose curve; as a rule, active = well fitted curve in the direction sought with a large enough effect in the repeat runs; inconclusive = weak or mixed curves; inactive = no such curve, though single readings can be large; an effect the other way counts as inactive or inconclusive.

Key:
[1] = qHTS assay for small molecule agonists of the p53 signaling pathway (AID 651631; calls by dose curve; note: nearly all actives have a fitted effect of over 15% in size)
Summary of the method: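 Readout was fluorescence from the LiveBLAzer FRET substrate, applied for 2 h at room temperature after 16 h compound exposure at 37 °C. Cells were the p53RE-bla HCT-116 line, with beta-lactamase driven by p53 response elements.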

[2] = qHTS assay for small molecules that induce genotoxicity in human embryonic kidney cells expressing luciferase-tagged ATAD5 (AID 651632); note: nearly all actives have a fitted effect of over 15% in size
Summary of the method: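 Luminescence read-out: after 16 hr compound exposure at 37C, ATAD5-luciferase HEK293T cells received Amplite, 30 min RT, then CCD imaging. A rise in signal marks genotoxic stress.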

[3] = qHTS assay for small molecule agonists of the p53 signaling pathway - cell viability (AID 651633; calls by dose curve; note: series mostly up to about 83 µM; nearly all actives have a fitted effect of over 30% in size)
Summary of the method: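 Viability counter-read: CellTiter-Glo luminescence (30 min, room temperature) in the same p53RE-bla plates. These plates had been exposed to compounds for 16 h at 37 C.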

[4] = qHTS assay for small molecule disruptors of the mitochondrial membrane potential - cell viability (AID 720634; calls by dose curve;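 note: human HepG2 liver cancer cells; series mostly up to about 83 µM; nearly all actives have a fitted effect of over 20% in size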)
Summary of the method: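 Luminescence from CellTiter-Glo (ATP content) gave viability in HepG2 cells, read in the same wells as the MMP dye assay after 1 hr compound exposure at 37 C.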

[5] = qHTS assay to test for compound auto fluorescence at 590 nm (red) in HepG2 cells (AID 720674)
Summary of the method: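 Red autofluorescence (Ex/Em 540/590 nm, Rose Bengal sodium equivalents) was measured in HepG2 cells, 2,000 per well in MEM plus 10% FBS, plated overnight at 37 C. Readings were taken 1 hr after adding 23 nL compound or DMSO, at 37 C and 5% CO2.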

[6] = qHTS assay to test for compound auto fluorescence at 535 nm (green) in HepG2 cells (AID 720675)
[7] = qHTS assay to test for compound auto fluorescence at 460 nm (blue) in HEK293 cells (AID 720678)
Summary of the method: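 Auto fluorescence in the blue band was quantified as triamterene equivalency. HEK293 cells were seeded at 2,000/well, dosed after a 4-5 hr attachment, and kept overnight at 37C before the 405/460 nm reading.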

[8] = qHTS assay to test for compound auto fluorescence at 590 nm (red) in HEK293 cells (AID 720679)
Summary of the method: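 Autofluorescence equivalency to Rose Bengal sodium, 540/590nm, in HEK293 cells exposed overnight to 23 nL compound per well.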

[9] = qHTS assay to test for compound auto fluorescence at 535 nm (green) in HEK293 cells (AID 720680)
[10] = qHTS assay to test for compound auto fluorescence at 460 nm (blue) in HEK293 cell free culture (AID 720681)
Summary of the method: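 Blue fluorescence (Ex 405/Em 460 nm, triamterene-equivalent) was read immediately after pin transfer of compound or DMSO into medium (DMEM, 10% FBS) without cells.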

[11] = qHTS assay to test for compound auto fluorescence at 535 nm (green) in HEK293 cell free culture (AID 720682)
Summary of the method: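 Compounds were pin-transferred into cell-free DMEM with 10% FBS, and green fluorescence was read at excitation 485 nm and emission 535 nm. Intensities were expressed as fluorescein-equivalent values.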

[12] = qHTS assay to test for compound auto fluorescence at 590 nm (red) in HepG2 cell free culture (AID 720684)
Summary of the method: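 No cells present: MEM + 10% FBS only. Compound pinned in, red label read (540/590 nm). Activity = fluorescence equivalent to Rose Bengal sodium.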

[13] = qHTS assay to test for compound auto fluorescence at 460 nm (blue) in HepG2 cell free culture (AID 720685)
Summary of the method: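 Cell-free plates of MEM plus 10% FBS received 23 nL compound or DMSO vehicle; blue-channel (405/460 nm) intensity scored against triamterene as reference fluorophore.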

[14] = qHTS assay to test for compound auto fluorescence at 535 nm (green) in HepG2 cell free culture (AID 720686)
[15] = qHTS assay to test for compound auto fluorescence at 460 nm (blue) in HepG2 cells (AID 720687)
Summary of the method: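 Blue-channel autofluorescence (Ex/Em 405/460 nm, triamterene-equivalent) was measured after 1 hr compound exposure at 37 C, 5% CO2. Cells were HepG2, plated overnight at 37 C in MEM plus 10% FBS.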

[16] = qHTS assay for small molecules that induce genotoxicity in human embryonic kidney cells expressing luciferase-tagged ATAD5 - cell viability (AID 651634; calls by dose curve; note: nearly all actives have a fitted effect of over 25% in size)
Summary of the method: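 HEK293T ATAD5-luc cells, 2,000/well; compound 15.5 hr, 37C/5% CO2; CellTiter-Fluor 30 min, 37C; fluorescence read.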

[17] = qHTS assay for small molecule disruptors of the mitochondrial membrane potential (AID 720635); note: potency is the fitted concentration of half-maximal effect
Summary of the method: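 Mitochondrial membrane potential tracked with Mito-MPS dye, red aggregates (ex 540/em 590 nm) against green monomers (ex 490/em 535 nm). Compound treatment 1 hr at 37C, dye 30 min in HepG2.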

[18] = qHTS assay to test for compound auto fluorescence at 590 nm (red) in HEK293 cell free culture (AID 720683)
Summary of the method: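 Red-channel autofluorescence of compounds in culture medium (DMEM, 10% FBS), no cells, measured at 540/590 nm. Rose Bengal sodium is the reference fluorophore for equivalence.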

[19] = target: Glucocorticoid receptor (Homo sapiens) (UniProt P04150); assay: qHTS assay to identify small molecule agonists of the glucocorticoid receptor (GR) signaling pathway (AID 720691; active = well fitted activation curve with a large enough effect in the signal ratio in the repeat runs, not every such curve was filed as active; the % refers to the signal ratio)
Summary of the method: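 HeLa GR-bla reporter line; cells pre-incubated 4 h, compound in DMSO 18 h at 37 C; LiveBLAzer B/G FRET substrate 2 h RT; fluorescence intensity read-out.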

[20] = target: Glucocorticoid receptor (Homo sapiens) (UniProt P04150); assay: qHTS assay to identify small molecule antagonists of the glucocorticoid receptor (GR) signaling pathway (AID 720692; active = well fitted inhibition curve with a large enough effect in the signal ratio in the repeat runs, not every such curve was filed as active; the % refers to the signal ratio; note: potency is the fitted concentration of half-maximal effect)
Summary of the method: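 Read-out: beta-lactamase FRET substrate fluorescence, 2 h at room temperature, in HeLa cells stably carrying a GRE-driven bla reporter. Compounds were co-incubated with 5 nM dexamethasone agonist (final) for 18 h at 37 C.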
% is set by controls: 0 for no effect and ±100 for the full control effect.

Sequence of Glucocorticoid receptor (Homo sapiens) (P04150 whole entry, looked up): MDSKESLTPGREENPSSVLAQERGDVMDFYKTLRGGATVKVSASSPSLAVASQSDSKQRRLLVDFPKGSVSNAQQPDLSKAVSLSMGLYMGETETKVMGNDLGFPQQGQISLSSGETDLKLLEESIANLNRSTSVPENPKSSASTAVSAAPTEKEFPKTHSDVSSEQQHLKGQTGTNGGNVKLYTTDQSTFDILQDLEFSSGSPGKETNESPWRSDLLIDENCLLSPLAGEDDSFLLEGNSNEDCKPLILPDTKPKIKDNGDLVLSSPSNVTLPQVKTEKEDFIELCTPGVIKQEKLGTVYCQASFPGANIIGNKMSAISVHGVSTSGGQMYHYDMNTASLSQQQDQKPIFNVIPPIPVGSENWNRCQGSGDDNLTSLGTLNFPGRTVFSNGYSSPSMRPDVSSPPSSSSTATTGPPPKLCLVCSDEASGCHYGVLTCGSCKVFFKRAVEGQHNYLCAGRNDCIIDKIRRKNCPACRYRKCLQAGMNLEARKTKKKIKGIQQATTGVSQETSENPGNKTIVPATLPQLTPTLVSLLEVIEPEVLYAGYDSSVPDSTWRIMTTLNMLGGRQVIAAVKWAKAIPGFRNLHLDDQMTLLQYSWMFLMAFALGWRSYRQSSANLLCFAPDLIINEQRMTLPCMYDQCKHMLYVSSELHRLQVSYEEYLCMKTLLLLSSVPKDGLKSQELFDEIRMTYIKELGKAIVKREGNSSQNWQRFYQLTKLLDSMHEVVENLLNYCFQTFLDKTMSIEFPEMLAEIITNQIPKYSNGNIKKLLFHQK

c1cnc2c(n1)CCCC2
inactive: Potency [1] | Potency [2] | Potency [3] | Potency [4] | outcome [5] | outcome [6] | Potency [7] | outcome [8] | outcome [9] | Potency [10] | outcome [11] | outcome [12] | Potency [13] | outcome [14] | Potency [15]

O=[N+]([O-])c1cccc(S(=O)(=O)NCCNS(=O)(=O)c2cccc([N+](=O)[O-])c2)c1
active: Potency [17] 11.9 µM
inactive: Potency [1] | Potency [2] | Potency [3] | Potency [16] | outcome [5] | outcome [6] | outcome [8] | outcome [9] | outcome [11] | outcome [18] | outcome [12] | Potency [13] | outcome [14] | Potency [15] | Potency [19] | Potency [20]

CCC(C)(C)C1CCC(O)CC1 (stereo not drawn)
inactive: Potency [1] | Potency [2] | Potency [3] | Potency [16] | outcome [5] | outcome [6] | outcome [8] | outcome [9] | Potency [10] | outcome [11] | outcome [18] | outcome [12] | Potency [13] | outcome [14] | Potency [15]

CNCCCC1c2ccccc2C=Cc2ccccc21
inactive: Potency [1] | Potency [2] | Potency [3] | Potency [16] | fluorescence, relative to Rose Bengal [5] -0.202% [at 18.6 µM] | fluorescence, % of fluorescein control [6] -0.0324% [at 18.6 µM] | fluorescence, % of triamterene [7] 0.0209% [at 18.6 µM] | fluorescence, % of fluorescent control [8] -0.279% [at 18.6 µM] | fluorescence, % of fluorescein [9] 0.0057% [at 18.6 µM] | fluorescence, % of fluorescent control [10] 0.01% [at 18.6 µM] | activity change [11] 0.0344% [at 18.6 µM] | fluorescence, % of Rose Bengal [12] 0.549% [at 18.6 µM] | fluorescence, % of fluorescent control [13] -0.0014% [at 18.6 µM] | fluorescence, % of fluorescein control [14] -0.0217% [at 18.6 µM] | fluorescence, % of fluorescent control [15] -0.121% [at 18.6 µM] | Potency [19]

CC1(C)C2=CCCC(C)(C)[C@]23CC[C@H]1C3
inactive: Potency [1] | Potency [2] | Potency [3] | Potency [16] | outcome [5] | outcome [6] | Potency [7] | outcome [9] | Potency [10] | outcome [11] | outcome [18] | outcome [12] | Potency [13] | outcome [14] | Potency [15] | Potency [19] | Potency [20]

CC(=O)Nc1ccc(N)cc1
inactive: Potency [1] | Potency [2] | Potency [3] | Potency [4] | Potency [17] | outcome [5] | outcome [6] | outcome [9] | Potency [10] | outcome [11] | outcome [18] | outcome [12] | Potency [13] | outcome [14] | Potency [15] | Potency [19] | Potency [20]

CCCCC/C(=C\c1ccccc1)CO
active: Potency [17] 30.3 µM
inactive: Potency [1] | Potency [2] | Potency [3] | Potency [16] | outcome [5] | outcome [6] | Potency [7] | outcome [8] | outcome [9] | Potency [10] | outcome [11] | outcome [18] | outcome [12] | Potency [13] | outcome [14] | Potency [15]

O=C1OCCN1/N=C/c1ccc([N+](=O)[O-])o1
inactive: Potency [1] | Potency [2] | Potency [3] | Potency [16] | Potency [4] | outcome [6] | Potency [7] | outcome [9] | Potency [10] | outcome [11] | outcome [18] | outcome [12] | Potency [13] | outcome [14] | Potency [15] | Potency [19] | Potency [20]

Cc1nc2ccccn2c(=O)c1CCN1CCC(C(=O)c2ccc(F)cc2)CC1
inactive: Potency [1] | Potency [2] | Potency [3] | Potency [4] | outcome [5] | outcome [6] | Potency [7] | outcome [8] | outcome [9] | Potency [10] | outcome [11] | outcome [18] | outcome [12] | Potency [13] | outcome [14] | Potency [15] | Potency [19]

C[C@]12CCC(=O)C=C1C=C[C@@H]1[C@@H]2CC[C@@]2(C)[C@H]1CC[C@@]21CCC(=O)O1
inactive: Potency [1] | Potency [2] | Potency [16] | Potency [4] | Potency [17] | outcome [5] | outcome [6] | Potency [7] | outcome [9] | Potency [10] | outcome [11] | outcome [18] | outcome [12] | Potency [13] | outcome [14] | Potency [15] | Potency [19]
active: Potency [20] 10.7 µM

CCOC(=O)CC(=O)C(=O)OCC
inactive: Potency [1] | Potency [2] | Potency [3] | Potency [16] | outcome [6] | Potency [7] | outcome [8] | outcome [9] | outcome [11] | outcome [18] | outcome [12] | Potency [13] | outcome [14] | Potency [15] | Potency [19] | Potency [20]

C=CC(C)(O)CCCC(C)CCCC(C)CCCC(C)C (stereo not drawn)
inactive: Potency [1] | Potency [2] | Potency [3] | Potency [4] | outcome [5] | outcome [6] | Potency [7] | outcome [8] | outcome [9] | outcome [11] | outcome [18] | outcome [12] | Potency [13] | outcome [14] | Potency [15] | Potency [19] | Potency [20]

CN1CCCN=C1/C=C/c1cccs1
inactive: Potency [1] | Potency [2] | Potency [3] | Potency [16] | Potency [17] | outcome [6] | Potency [7] | outcome [8] | outcome [9] | Potency [10] | outcome [11] | outcome [12] | Potency [13] | outcome [14] | Potency [15] | Potency [19]

C[N+]1(C)CCC(=C(c2ccccc2)c2ccccc2)CC1
inactive: Potency [1] | Potency [2] | Potency [3] | fluorescence, relative to Rose Bengal [5] -0.257% [at 18.6 µM] | fluorescence, % of fluorescein control [6] -0.0806% [at 18.6 µM] | fluorescence, % of triamterene [7] 0.577% [at 18.6 µM] | fluorescence, % of fluorescent control [8] -0.153% [at 18.6 µM] | fluorescence, % of fluorescein [9] -0.0107% [at 18.6 µM] | activity change [11] -0.0334% [at 18.6 µM] | fluorescence, % of fluorescent control [18] -0.165% [at 18.6 µM] | fluorescence, % of Rose Bengal [12] 0.107% [at 18.6 µM] | fluorescence, % of fluorescent control [13] -0.143% [at 18.6 µM] | fluorescence, % of fluorescein control [14] 0.0841% [at 18.6 µM] | fluorescence, % of fluorescent control [15] 0.0159% [at 18.6 µM] | Potency [19]

Nc1ccc(S(=O)(=O)O)c(N)c1
inactive: Potency [1] | Potency [2] | Potency [3] | Potency [4] | outcome [5] | outcome [6] | Potency [7] | outcome [8] | outcome [9] | Potency [10] | outcome [11] | outcome [18] | outcome [12] | Potency [13] | outcome [14] | Potency [15] | Potency [19] | Potency [20]
